Screens (PubChem)
AmpC no deterg – blocks E. coli AmpC beta-lactamase in detergent-free assay; AmpC nitrocefin hydrolysis, absorbance 480 nm, 0.0001% Triton; Potency, µM (highest dose often 57.1 µM), hits mostly inhibitors; AID 485341; hit rate 0.52% among 330,000; P00811; further: nearly all actives have a fitted effect of over 20% in size
Target sequence (P00811 whole entry, looked up): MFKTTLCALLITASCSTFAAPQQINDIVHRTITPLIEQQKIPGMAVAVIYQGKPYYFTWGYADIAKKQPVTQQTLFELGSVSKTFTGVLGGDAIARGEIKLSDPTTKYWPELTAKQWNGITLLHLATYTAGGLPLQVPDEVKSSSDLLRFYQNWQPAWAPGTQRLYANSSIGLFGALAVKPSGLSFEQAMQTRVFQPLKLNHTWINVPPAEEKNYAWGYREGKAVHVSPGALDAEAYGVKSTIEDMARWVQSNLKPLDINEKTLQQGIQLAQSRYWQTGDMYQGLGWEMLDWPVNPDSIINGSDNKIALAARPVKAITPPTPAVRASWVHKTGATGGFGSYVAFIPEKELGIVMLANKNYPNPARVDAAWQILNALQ
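AmpC (5.3 nM in the dispensed reagent) in 20 mM phosphate pH 7.0 with 0.01% (detergent screen) or 0.0001% Triton X-100 was preincubated with compounds for 15 min at room temperature. Nitrocefin was then added from an 800 uM solution, and hydrolysis was followed at 480 nm.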
AMA1-RON2 inh – AMA1-RON2 (P. falciparum) interaction inhibition | AlphaScreen AMA1-biotinylated RON2 peptide binding | Potency, µM (doses to about 58.2 µM), hits mostly inhibitors | hit rate 0.2% among 360,000 | AID 720542; further: nearly all actives have a fitted effect of over 45% in size
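AMA1 (3D7) with his tag at 25 nM final met compounds first, then biotinylated RON2 peptide at 25 nM; detection used donor plus acceptor beads, 10 µg/mL apiece, read by AlphaScreen after 30 min at room temperature.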
Sm TGR inh – blocks Schistosoma mansoni thioredoxin glutathione reductase. purified TGR, DTNB reduction, TNB absorbance 405 nm. Potency, µM (titrated, usually from 114 µM), usual class: inhibitors. Q962Y6. hit rate 3% among 360,000; further: nearly all actives have a fitted effect of over 60% in size
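TGR 20 nM + NADPH 100 uM (dispensed conc.), cpd preinc 15 min RT; start with NADPH (500 uM addition) then DTNB (15 mM addition). Kinetic TNB absorbance, 405 nm filter. Four-parameter Hill fit across titration.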
AmpC inh detg – AmpC beta-lactamase inhibition with detergent present. AmpC hydrolysis of nitrocefin, absorbance 480 nm, 0.01% Triton. Potency, µM (doses to about 114 µM), usual class: inhibitors. hit rate 0.041% among 370,000. AID 485294; further: nearly all actives have a fitted effect of over 25% in size
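20 mM phosphate pH 7.0 + 0.01% (detergent screen) or 0.0001% Triton X-100; 5.3 nM AmpC reagent; cpd preinc 15 min RT; nitrocefin (800 uM stock) to start; A480 q20 s × 4 min; Activity was normalised to no-enzyme and no-compound control wells.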
FMDV inh – antivirals against foot and mouth disease virus | FMDV antiviral cell-based qHTS | Potency, µM (series often up to 57.9 µM), actives largely listed as inhibitors | hit rate 1.2% among 410,000 | AID 1159524; calls by dose curve; tested in HEK293T cells; further: read-out not given here; nearly all actives have a fitted effect of over 45% in size
Numbers stand for hits; - = inactive; ? = inconclusive; . = not tested or not shown; [ ] = dose if it differs, or a comment. The list is not random: actives were taken first. Their share in the collection is about 4.1%. Unless noted, the call rests on the fitted dose curve; in most records, active means well fitted curve in the direction sought with a large enough effect; inconclusive means small, poorly fitted or top-dose-only effect, or another doubt; inactive means no such curve, though single readings can be large; an effect the other way counts as inactive or inconclusive.

SMILES	AmpC no deterg	AMA1-RON2 inh	Sm TGR inh	AmpC inh detg	FMDV inh
CN1C2CCC1/C(=C/c1ccccn1)C(=O)/C2=C\c1ccccn1	-	-	-	?	3.98µM
CCn1c(=O)c2cc(C(=O)NCc3cc(OC)ccc3OC)sc2c2ccccc21	.	.	-	-	-
O=C(CC1C(=O)NCCN1Cc1cccc(F)c1)NC1CCC1 (stereo not given)	-	-	?	-	-
CN1C(=O)CC(Sc2ccccc2C(=O)O)C1=O (stereo not given)	-	-	?	-	-
O=C1N(c2ccccc2)C[C@@H]2C[C@@H](c3cccs3)N3CCC[C@@]123	-	-	16µM	-	-
O=C(NCc1cccnc1)C1CCN(Cc2cc3ccccc3n2Cc2cccc(Cl)c2)CC1	.	.	-	-	-
COc1ccc(NC(=O)Cc2csc(NC(=O)Nc3ccccc3OC)n2)cc1	.	-	.	.	?
Cc1ccc(Cn2ncc(Cl)c(Cl)c2=O)cc1	-	-	3.55µM	-	39.8µM
COc1cccc(-c2nc(CS(=O)CC(=O)N3CCC4(CC3)OCCO4)c(C)o2)c1 (stereo not given)	-	-	5.01µM	?	-
CCOC(=O)C(N)CSC1CC(=O)N(c2ccc(OC)cc2)C1=O (stereo not given)	-	-	31.6µM	-	-
CN1CCN(C(CNC(=O)C(=O)Nc2cccc(Cl)c2)c2ccc3c(c2)OCO3)CC1 (stereo not given)	.	.	-	-	-
Cc1nc(SCC(=O)O)c2oc3ccccc3c2n1	-	-	-	?	-
O=C(COC(=O)C1CC(=O)N(Cc2ccco2)C1)c1ccc(OC(=O)c2ccccc2)cc1 (stereo not given)	-	-	25.1µM	-	-
CCCC(=O)Nc1ccc(S(=O)(=O)Nc2nccs2)cc1	.	-	.	.	-
CN(C)c1ccc(/C=N/Nc2nncc3ccccc23)cc1	-	-	?	-	7.94µM
COc1ccc(C(O)(CCc2ccccc2)CCN2CCCCC2)cc1 (stereo not given)	-	-	2.82µM	-	-
O=S(=O)(Cc1ccccc1)c1cnc2ccccc2n1	-	-	-	-	11µM
Cc1ccc(C(=O)Nc2ccc(Cl)cn2)cc1	-	-	-	-	-
O=C(COc1cccnc1[N+](=O)[O-])Nc1cccc2ccccc12	-	-[11.6 µM]	-	-	-
COc1cccc(CNC(=O)c2c(OC)cc(=O)n3c2CCN(C(=O)C2CC24CCCC4)CC3)c1 (stereo not given)	.	.	.	.	-
O=c1c(-c2ccco2)[n+]([O-])c2ccccc2n1OCc1ccccc1[N+](=O)[O-]	-	-	15.8µM	-	-
CN(C)CC(C)(C)CNC(=O)c1cnn(-c2ncc3c(n2)-c2ccccc2CC3)c1-c1ccco1	.	.	.	.	-
Cc1cccc(OCC(=O)Nc2ccc3c(c2)nc(CCN2CCC(C)CC2)n3C)c1	-	-	-	-	-
CCOC(=O)C(=O)C1=C(N2CCOCC2)/C(=C\c2cccc([N+](=O)[O-])c2)CC1	-	-[2.32 µM]	39.8µM	-	-
COc1ccc(C(=O)NC(=S)NCc2ccco2)cc1	-	-	7.1µM	-	-
SMILES	AmpC no deterg	AMA1-RON2 inh	Sm TGR inh	AmpC inh detg	FMDV inh
O=C(NCC(c1cccnc1)N1CCc2ccccc21)c1ccc(Cl)cc1 (stereo not given)	.	.	-	-	?
COc1ccc(N2CCN(C(=O)CCCN3C(=O)c4cccc5cccc(c45)C3=O)CC2)cc1	-	?	-	-	?
Cc1ccccc1-n1nc2c(c1NC(=O)c1ccco1)CS(=O)(=O)C2	-	-	45µM	-	-
O=C(/C=C/c1ccco1)NC(=S)Nc1cccc(C(=O)O)c1	-	-	4.47µM	?	-
CC(=Nc1ccccc1)C1=C(O)C(Cc2cccc(F)c2)NC1=O (stereo not given)	.	-	.	.	-
COc1ccc(OC)c(-c2csc(NC(=O)CSc3ccccc3)n2)c1	-	-[2.32 µM]	-	-	-
Oc1cccc(C2c3[nH]c4ccccc4c3CCN2Cc2ccoc2)c1 (stereo not given)	-	-	17.8µM	-	-
COC(=O)CSc1nc2cc(OC)ccc2n1C	-	-	-	-	-
CCOc1ccc(-n2c(SCC(=O)NCc3ccco3)nnc2-c2c[nH]c3ccccc23)cc1	1.4µM	-	-	?	-
Cc1ccc(Nc2c(-c3ccco3)nc3nc(C)cc(C)n23)cc1	-	-	31.6µM	-	-
Cc1cn2c(=O)cc(COC(=O)c3ccc(NC(=O)c4ccccc4C)cc3)nc2s1	.	.	-	-	-
Cc1cccc(OCCOc2ccccc2C=C(C#N)C#N)c1	-	-	2.51µM	-	-
Cc1ccc(N2C(=O)CC(Sc3ccccc3C(=O)O)C2=O)c([N+](=O)[O-])c1 (stereo not given)	-	-	.	?	-
NC(=O)N\N=C/C=C/C=C/c1ccc(F)cc1	-	-	25µM	-	-
COC(=O)c1ccc(C(=O)OC)c(NC(=O)/C=C/C(=O)O)c1	-	-	10µM	-	-
Cc1cccc(OCCSc2nc3ccc(NC(=O)COc4ccccc4F)cc3s2)c1	.	.	-	-	-
CC(C)N1CCN(C(=O)c2cnn(-c3nccc(-c4ccc5c(c4)OCO5)n3)c2-c2ccco2)CC1	.	.	.	.	-
Cc1ccccc1OCCNC(=S)Nc1ccccc1	-	-	-	-	-
Cc1noc(C)c1C(=O)Nc1c(F)cc(F)cc1Br	-	-	-	-	-
CN(C)c1ccc(C(CNS(=O)(=O)c2ccc(F)c(F)c2)c2c[nH]c3ccccc23)cc1 (stereo not given)	-	14.1µM	-	-	-
CCOC(=O)/C=C/C(=O)Nc1ccc(S(=O)(=O)Nc2nccs2)cc1	-	-	44.7µM	-	-
CC1C/C(=C/c2ccccn2)C(=O)/C(=C/c2ccccn2)C1 (stereo not given)	-	-	15.8µM	-	6.31µM
O=C1CC(Sc2nnc(-c3ccccc3O)o2)C(=O)N1c1ccccc1 (stereo not given)	-	-	3.98µM	?	.
Cc1ccc(N(CC2CO2)S(=O)(=O)c2ccc(C)cc2)cc1 (stereo not given)	-	-	?	-	-
CC(=O)N(c1ccccc1C)C1CCCC1	-	-	-	-	-
O=C(CSc1nnc(-c2cccnc2)n1Cc1ccco1)N1CCc2ccccc21	-	-	44.7µM	-	-
CC(NCC(=O)Nc1ccccc1C(=O)NC1CC1)c1ccc(Cl)cc1 (stereo not given)	.	-	.	.	20µM
CC(=O)c1c(C)[nH]c(C(=O)Nc2cccc(S(=O)(=O)N3CCCCC3)c2)c1C	-	-	-	-	-
COc1ccc2[nH]c(C)c(C(=O)CN3CCc4cc(OC)c(OC)cc4C3)c2c1	-	-	-	-	-
COc1ccc(N2C(=O)CC(NCCNc3ccc([N+](=O)[O-])cn3)C2=O)cc1 (stereo not given)	-	-	14.1µM	-	-
